# Shiga inhibitor: A qHTS for Small Molecule Inhibitors of Shiga Toxin; Vero cells, Shiga toxin protein synthesis inhibition reporter; inhibition, % at 38.7 µM; 290,000 compounds, 9.2% hits; AID 2315, 2010; in the data active means inhibition mostly above about 28%, no sharp cut-off; inactive means mostly below about 43%; further: 0% is about no effect
# Pf growth 96h: Primary qHTS for delayed death inhibitors of the malarial parasite plastid, 96 hour incubation; P. falciparum luciferase reporter growth, 96 h; Potency, µM (series often up to 28.7 µM), inactives show at the top dose activity change, negative = inhibition, usual class: inhibitors; 320,000 compounds, 6.9% hits; AID 504834, 2011; active means well fitted inhibition curve with a large enough effect; inconclusive means small, poorly fitted or top-dose-only effect, or another doubt; inactive means no such curve, though single readings can be large or run the other way; further: potency means the concentration at half of the fitted maximal effect; on the % scale 0 is the no-effect control and ±100 the full control effect
#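 Two-generation exposure (96 h) targets delayed-death phenotype. Reporter parasites carrying integrated firefly luciferase, in red cells at 2% hematocrit and 0.05% parasitemia final, kept at 37 C, 5% CO2; luminescence loss indicates inhibition.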
# SARS PLP yeast: qHTS of Yeast-based Assay for SARS-CoV PLP; Potency, µM (series often up to 32.9 µM), without a hit: at the top dose activity, positive = growth rescue, usual class: activators; S. cerevisiae expressing SARS-CoV PLpro, growth rescue; AID 485353, 2010; 330,000 compounds, 0.19% hits; further: potency means the concentration at half of the fitted maximal effect; 0% is about no effect; nearly all actives have a fitted effect of over 55% in size
# Pf growth 48h: Primary qHTS for delayed death inhibitors of the malarial parasite plastid, 48 hour incubation | P. falciparum luciferase growth in erythrocytes, 48 h | 310,000 compounds, 5.9% hits | Potency, µM (doses to about 28.7 µM), for inactives: top-dose activity change, negative = inhibition, hits mostly inhibitors; active means well fitted inhibition curve with a large enough effect; inconclusive means small, poorly fitted or top-dose-only effect, or another doubt; inactive means no such curve, though single readings can be large or run the other way; further: potency means the concentration at half of the fitted maximal effect; on the % scale 0 is the no-effect control and ±100 the full control effect
#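 Erythrocytes infected with P. falciparum carrying an integrated firefly luciferase reporter (2% hematocrit, 0.1% parasitemia final) were exposed to compounds in RPMI 1640 with 0.5% Albumax at 37 C, 5% CO2. Growth inhibition was scored as reduced luminescence.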
# Cycloheximide cs: Cycloheximide Counterscreen for Small Molecule Inhibitors of Shiga Toxin | cell reporter, cycloheximide protein synthesis inhibition counterscreen | max response, % | 300,000 compounds, 12% hits; in the data active means max response mostly above about 13%, no sharp cut-off; inactive means mostly below about 14%; further: read at 38.3 µM for the half of the compounds with a filed dose; 0% is about no effect
# NS1 function inh: qHTS Assay for Inhibitors of Influenza NS1 Protein Function; AID 2326, 2010; Potency, µM (doses to about 46.1 µM), for inactives: at the top dose activity, positive = more growth; 270,000 compounds, 0.4% hits; further: potency means the concentration at half of the fitted maximal effect; actives are rising curves; nearly all actives have a fitted effect of over 50% in size
#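 Recovery from NS1-induced slow growth read by OD600 in budding yeast switched to galactose assay medium (pH 6.0, -URA) at 1:100 dilution. Compound 23 nl per well; the matching strain lacking NS1 serves as control.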
# Starred values were filed as active, the others as inactive; i = inactive; ? = inconclusive; / = no result given; + = active, no number. In the library only some 21% were active in any assay of this set; here they are far more common. Unless noted, the call rests on the fitted dose curve.
SMILES,Shiga inhibitor,Pf growth 96h,SARS PLP yeast,Pf growth 48h,Cycloheximide cs,NS1 function inh
Cc1ccccc1OCc1nc(-c2ccc(NC(=O)c3ccc4c(c3)OCO4)cc2)no1,20,-7%,0%,?,15,1%
O=C(CN1C(=O)c2cccnc2Oc2ccc(Cl)cc21)N1CCCC1,13,?,7%,0%,2,14%
COc1cc(S(=O)(=O)Nc2ccccc2)ccc1N=Cc1c(C)[nH]n(-c2ccc(C)cc2)c1=O,-11,24%,-12%,-19%,-2,8%
CSc1nc2nccc(-c3ccc(-c4ccccc4)cc3)n2n1,3,10µM*,-5%,/,6,13%
COc1ccccc1C(=O)N/C(=C\c1cn(C)c2ccccc12)C(=O)N1CCCC1,-3,?,0%,?,-1,-3%
CC(C)(C)OC(=O)C(Br)CCBr (configuration not stated),-15,/,/,/,-8,/
Cc1ccc(C(=O)Nc2nc(COc3ccccc3)cs2)s1,82*,-16%,/,7%,31*,-41%
Cc1cc2cc3c(=O)[nH]c(=O)[nH]c3nc2cc1C,-7,-9%,3%,?,1,-5%
Cc1nc(-c2ccc(NC(=O)C(C)(C)C)cc2)c(-c2ccccc2)o1,13,4.1µM*,-1%,/,-1,0%
CCOc1ccc(-c2ccc(SCC)nn2)cc1,75*,?,-1%,-34%,29*,-48%
COc1ccc(N2CC(C(=O)Nc3ccccc3C(=O)NC3CC3)CC2=O)cc1 (configuration not stated),-16,28%,0%,34%,2,2%
O=[N+]([O-])c1cc(S(=O)(=O)N2CCCC2)ccc1N/N=C1/CCCc2ccccc21,-3,?,3%,?,-6,2%
COc1ccc(NC2CC(=O)N(c3cc([N+](=O)[O-])ccc3C)C2=O)cc1 (configuration not stated),-10,-1%,-1%,15%,-1,9%
Cc1cc(Cl)ccc1NC(=S)NCC(O)c1ccccc1 (configuration not stated),/,?,4%,-6%,8,18%
CCc1ccc(C(=O)CSc2nc3cc(S(=O)(=O)N4CCOCC4)ccc3n2CC)cc1,21,10µM*,-31%,?,13,24%
CCc1ccc(NC(=S)NC2CC3CCCC(C2)N3Cc2cccs2)cc1 (configuration not stated),-11,2.1µM*,0%,?,1,-2%
CCc1nc(NCc2ccccc2)c(C#N)c2c1CCCC2,-7,?,-19%,10µM*,-3,-5%
COc1ccc(CNC(=O)[C@H](C)N2C(=O)N3CCc4c([nH]c5ccccc45)[C@@]3(C)C2=O)cc1OC,-12,8.3µM*,2%,?,-2,15%
CCNC(=O)COC(=O)c1cc(-c2ccc(OC)cc2)nc2ccccc12,-18,57%,-19%,22%,1,-25%
O=C1/C(=C/c2cccs2)Sc2ccccc21,11,?,13%,?,-2,4%
CCOc1ccc(N(CC(=O)Nc2ccc(C)cc2)S(=O)(=O)c2c(C)noc2C)cc1,-8,-10%,-12%,/,-5,3%
Cc1cc(Nc2ccccc2)n(C(=O)c2ccccc2)n1,73,/,-27%,12%,47*,-11%
CC(C)(C)OC(=O)NC(CCCCNC=O)C(=O)O (configuration not stated),3,7%,-8%,31%,-1,-1%
Cc1ccc(Cn2ncc3c(N4CCN(CCc5ccccc5)CC4)ncnc32)cc1,-3,?,1%,6.6µM*,-2,-2%
O=C(O)c1ccc(Nc2nc(-c3ccc([N+](=O)[O-])cc3)nc3ccccc23)cc1,-6,0%,2%,?,-4,4%
SMILES,Shiga inhibitor,Pf growth 96h,SARS PLP yeast,Pf growth 48h,Cycloheximide cs,NS1 function inh
O=C(c1cc(S(=O)(=O)N2CCOCC2)ccc1F)N(CCc1ccccc1)Cc1ccccc1,/,?,7%,9.3µM*,/,/
COc1ccc(C(CCN2CCOCC2)c2c(OC)cc(OC)c3c(-c4ccccc4)cc(=O)oc23)cc1 (configuration not stated),-5,/,2%,/,1,/
O=C(COC(=O)c1ccccc1Cl)NCCC1=CCCCC1,83*,34%,-12%,67%,31*,/
COc1cc(OC)cc(C(=O)NCC(=O)OCC(=O)NCc2ccco2)c1,/,/,-20%,/,/,/
COc1ccc(-c2nc3ccc([N+](=O)[O-])cc3[nH]2)cc1,57*,?,-35%,185%,60*,0%
O=C1N=c2ccccc2=C1c1sc(Nc2ccc(O)cc2)nc1O,64*,55%,1%,27%,12,/
CN1CCN(c2ccc(NC(=O)COc3ccc4ccccc4c3)cc2)CC1,4,1%,-2%,?,9,1%
Cc1cc(C(=O)CSc2nc3ccccc3o2)c(C)n1C1CC1,27*,86%,-21%,74%,53*,-29%
CCN(CC)c1ccc(/C=C2/C(=O)c3ccc(C(=O)O)cc3C2=O)cc1,68*,7%,8%,-5%,77*,2%
COc1ccc(NC(=O)c2ccc(S(=O)(=O)N(C)C)cc2)cc1OC,-6,?,1%,-4%,-2,2%
CC(=O)Nc1ccc(-c2nnn(CC(=O)c3ccc(F)cc3)n2)cc1Cl,-2,13µM*,-1%,?,-2,-2%
Cc1[nH]c2ccccc2c1NC(=O)CN1CCN(C(=O)c2ccco2)CC1,-2,?,-1%,?,-2,-1%
COc1ccc2cc3cc(C(=O)NCc4ccc5c(c4)OCO5)oc3nc2c1,-1,-8%,-3%,6%,-2,1%
O=C(OCC(=O)c1c[nH]c2ccccc12)c1ccc([N+](=O)[O-])s1,19,?,-6%,?,24*,-56%
O=C(c1ccccc1)N1CCC(c2nc3c(nnn3Cc3ccccc3Cl)c(=O)[nH]2)CC1,2,8.3µM*,14%,/,1,-12%
O=C(NCc1nnc(SCC(=O)N2CCCc3ccccc32)o1)c1c(F)cccc1Cl,-22,0%,2%,-1%,2,/
COc1cccc(NC(=O)CN(C)C(=O)c2cccc(S(=O)(=O)Nc3ccccc3OC)c2)c1,/,?,/,13µM*,/,/
CN(C)S(=O)(=O)Oc1ccsc1C(=O)Nc1ccc(Br)cc1,45,6%,-21%,-1%,3,/
COc1ccc(CNC(=O)Cn2cnc3c(NCc4ccccc4)ncnc32)cc1,/,/,5%,/,/,/
O=C(CNC(=O)c1cccc(OC(F)F)c1)Nc1ccc(Cl)cc1,8,6%,5%,14%,3,-4%
CC(CCc1ccccc1)NC(=O)c1ccc(NC(=O)c2ccccc2)cc1 (configuration not stated),2,-13%,-13%,?,1,14%
O=C(NCc1ccccc1)NC12CC3CC(CC(C3)C1)C2,33,14%,2%,-7%,-2,-4%

# From PubChem BioAssay
